Source: PubChem BioAssay AID1626 (SRMLSC, 2009)
Out of some 220,000 compounds screened, about 2,000 (0.91%) were called active. Another 2% or so got no clear call; they are omitted. The list is a sample of the results. Results with a measured potency or affinity are listed apart. Values without a mark were called inactive. Rule as the data show it: inconclusive = inhibition above about 80% without an active follow-up result; inactive = below that; test concentration not stated here.

Assay: M. tuberculosis H37Rv growth inhibitors, H37Rv strain (AID 1626);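 also: bacteria incubated seven days before Alamar blue readout; 0% = bacteria only wells and 100% = bacteria with antibiotic wells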
Details: stronger effect = higher value, concentration not given here

Structure (SMILES)	inhibition [%]
Cc1cccc(NN=C2c3ccccc3-c3ccccc32)c1	1.34
Cc1cc(C)nc(SCc2nnc(SCC(=O)Nc3ccc(C)c(C)c3)o2)n1	0.69
Cc1ccc(-c2nn3c(C)nnc3s2)cc1NC(=O)c1ccc(-c2ccc(Cl)cc2Cl)o1	-7.97
Cc1ccccc1CSCC(=O)NC1CCCC1	3.78
Cc1ccccc1NC(=S)N(C)Cc1cn(C)c2ccccc12	2.82
O=C(CSc1nnc(-c2ccc(F)cc2)o1)NC1CCCCC1	-0.23
COc1ccc(CCNC(=O)CSc2nnc(-c3ccc(F)cc3)o2)cc1OC	-1.7
O=C(O)CCc1nn2c3ccccc3n(CCO)c2nc1=O	2.12
S=c1[nH]cnc2scc(-c3ccc(Cl)cc3)c12	76.4
Cc1ccc(-c2csc3nc[nH]c(=O)c23)cc1	-5.48
Cn1c(C(C#N)C(=O)Cc2cccc3ccccc23)nc2ccccc21 (stereo not given)	-15.5
COc1ccc(/C=C/C(=O)Nc2nc(N)n(-c3ccccc3)n2)cc1	6.8
Cc1ccc(Cn2c(NS(=O)(=O)c3ccccc3)nc3ccccc32)cc1	84.8
Nc1nc(NC(=O)/C=C/c2ccccc2)nn1-c1ccccc1	-0.46
CCCn1c(NCc2ccco2)nc2ccccc21	-3.29
Cn1c(C(C#N)C(=O)c2sc3ccccc3c2Cl)nc2ccccc21 (stereo not given)	94.3
O=C(Nc1nc2ccccc2n1Cc1ccc(Cl)cc1)c1ccco1	16.1
O=C(Nc1nc2ccccc2n1CCN1CCCCC1)c1ccco1	6.64
CC(O)C1C(=O)OC2(C)CC(C)(C)NC(=S)N12 (stereo not given)	-6.84
CCOC(=O)c1c(NC(=O)CC)sc(C(C)=O)c1C	2.45
O=C(NN=C1CCCCCC1)c1c[nH]c2ccccc12	-1.9
Cn1c2c(c(=O)n(C)c1=O)CN(CCc1ccccc1)CN2	-1.68
Cc1cc(C)nc(Nc2nc(=O)c3ccccc3s2)n1	-3.37
NC(=O)[C@@H]1CCOc2c(I)cc([N+](=O)[O-])cc2C(=O)N[C@@H](CO)C(=O)NCC(=O)N1	-8.7

Structure (SMILES)	inhibition [%]
CC(=O)N1NC(=Nc2ccccc2)SC1(C)C	-6.07
O=C(CN1CCCC1)NCC12CC3CC(CC(C3)C1)C2	-7.14
COCCNC(=O)C(c1ccc(Cl)cc1)N(CCOC)C(=O)CCC(=O)Nc1nccs1 (stereo not given)	-6.72
Cc1cc(C)cc(N(C(=O)CCC(=O)Nc2ccccn2)C(C(=O)NC(C)C)c2ccc(O)cc2)c1 (stereo not given)	4.72
Nc1nc(SCc2ccc(Cl)cc2Cl)ns1	28.5
Nc1nc(NC(=O)c2ccccc2)nn1-c1ccccc1	-1.03
Nc1nc(NC(=O)c2ccco2)nn1-c1ccccc1	-7.46
COc1ccc(/C=N/NC(=O)c2ccn[nH]2)cc1Cn1nc(C)c([N+](=O)[O-])c1C	1.53
O=C(Cc1ccccc1[N+](=O)[O-])N1CCc2ccccc2C1	-4.17
CC(OC(=O)CCCOc1ccccc1)C(=O)NC(N)=O (stereo not given)	-2.98
Cc1cc(C2=NNC(=NC3CC3)SC2)c(C)n1-c1ccccc1F	-4.49
COCCCN=C1NN=C(c2cc(C)n(-c3ccccc3)c2C)CS1	-2.89
COCC(C)N=C1NN=C(c2cc(C)n(Cc3ccccc3Cl)c2C)CS1 (stereo not given)	5.76
COCCCN=C1NN=C(c2cc(C)n(Cc3ccco3)c2C)CS1	-3.28
O=C(OCC(=O)N1c2ccccc2Sc2ccccc21)C1CC(=O)N(Cc2ccco2)C1 (stereo not given)	3.33
Brc1ccc(-c2c[n+]3c(n2-c2ccccc2)SCC3)cc1	1.71
CCOc1ccccc1CNC(=O)CCN1C(=O)COc2ccccc21	4.08
CCOC(=O)C1=C(c2ccccc2)NC(=O)NC1c1ccc(OC)c(OC)c1 (stereo not given)	-0.28
CCOC(=O)C1=C(c2ccccc2)NC(=O)NC1c1ccc(OCC#N)c(OC)c1 (stereo not given)	2.6
N#Cc1nc(-c2ccccc2F)oc1NC1CCCCC1	3.24
CN(CC(=O)Nc1ccc(C#N)cc1)Cc1ccc(Cl)c(Cl)c1	11.2
CN(CC(=O)Nc1ccc(Cl)c(Cl)c1)C(=O)/C=C/c1ccc(F)cc1	-5.59
CCOP(=O)(OCC)C(Nc1cccc(C(F)(F)F)c1)c1ccc(F)cc1 (stereo not given)	0.98
C=CCN=C1NN=C(c2ccc3c(c2)OCCO3)CS1	-5.3

Structure (SMILES)	inhibition [%]
c1cc2c(cc1C1=NNC(=NC3CC3)SC1)OCCO2	-0.26
COc1ccccc1NS(=O)(=O)c1cc(NC(=O)c2ccco2)ccc1N1CCOCC1	9.4
O=c1[nH]c(=O)n(C2CCCCC2)c(O)c1C1NCCc2ccccc21 (stereo not given)	-2.63
COc1cc(NC(=S)Nc2ccccn2)cc(OC)c1	14.7
Cc1cc(C)c(C)c(S(=O)(=O)N2CCN(C(=S)NCC3CCCO3)CC2)c1C (stereo not given)	9.9
O=C(Nc1ccccc1O)c1ccc(Cl)cc1	-5.68
COc1ccc(C(=O)Nc2cc(Cl)ccc2OC(=O)c2ccc(OC)cc2)cc1	-1.73
CN(C)S(=O)(=O)c1cccc(C(=O)OCC(=O)NC2CCCc3ccccc32)c1 (stereo not given)	2.51
O=C(CSc1nc2ccccc2c(=O)n1-c1ccccc1)N1CCC1	-2.38
O=C(Nc1ccc(F)cc1)c1ccccc1Oc1ccc(C(F)(F)F)cc1[N+](=O)[O-]	-1.92
Cc1ccc(Oc2ccc(C(F)(F)F)cc2[N+](=O)[O-])c([N+](=O)[O-])n1	3.08
OCCC1CN(Cc2cnc(-c3ccccc3)s2)CCN1C1CCCCC1 (stereo not given)	2.22
Cc1cc(C2=NNC(=Nc3ccccc3)SC2)c(C)n1C	0.04
COc1ccc(N=C2NN=C(c3ccc4c(c3)OCCO4)CS2)cc1	-3.14
Cc1ccc(C2=NNC(=Nc3ccc(F)cc3)SC2)cc1	5.11
COCCn1c(C)cc(C2=NNC(=Nc3ccc(OC)cc3)SC2)c1C	-6.04
Fc1ccc(N=C2NN=C(c3cc(F)ccc3F)CS2)cc1	9.64
Cc1cccc(N=C2NN=C(c3ccc4c(c3)OCCO4)CS2)c1	6.79
O=C(CCC1CCCCC1)NNC(=O)c1cnccn1	22.5
CCCS(=O)(=O)c1csc(C(=O)OC)c1N	-5.25
CS(=O)(=O)c1ccc(C(=O)OCC(=O)NC2CCS(=O)(=O)C2)cc1[N+](=O)[O-] (stereo not given)	2.59
CC(C)c1ccc(/C=N/NC(=O)c2nnn(-c3nonc3N)c2CSC2=NCCS2)cc1	-0.79
COc1cc(C(=O)N2CCN(S(=O)(=O)c3ccc(F)cc3)CC2)cc(OC)c1OC	-4.16
CCOC(=O)N1C2=NC(C(=O)OC)=C(C(=O)OC)[C@@H]3N(C)c4ccc(OC)cc4[C@]23C[C@H]1C(=O)OC	5.46

Structure (SMILES)	inhibition [%]
CN1CCc2ccccc2CC1=O	1.98
N#CC1=C2SCC(O)(c3ccccc3)N2C(=O)CC1c1ccccc1 (stereo not given)	-11.4
N#CC1=C2SCC(O)(c3ccccc3)N2C(=O)CC1c1cccs1 (stereo not given)	3.45
COC(=O)CSc1nnc(CNC(=O)c2ccccc2F)n1-c1ccccc1	-1.52
Cc1cccc(N2CCN(C(=O)c3cc(C)oc3C)CC2C)c1 (stereo not given)	4.99
Cc1cccc(N2CCN(C(=O)c3ccncc3)CC2C)c1 (stereo not given)	-7.46
Cc1cc(C)cc(NC(=S)/C(=C(\[O-])c2ccc(Cl)cc2Cl)[n+]2ccccc2)c1	6.94
Cc1ccc(S(=O)(=O)N2CCCN(S(=O)(=O)c3ccc4c(c3)OCCO4)CC2)cc1	8.01
O=C1c2ccccc2S(=O)(=O)c2cc(C(=O)N(c3ccccn3)c3ccccn3)ccc21	-6.02
Fc1ccc(-c2nnc3sc(C4COc5ccccc5O4)nn23)cc1 (stereo not given)	20.6
Clc1ccccc1-c1nnc2sc(C3COc4ccccc4O3)nn12 (stereo not given)	3.12
O=C(NNc1c(Cl)cccc1Cl)C1CCC1	-0.74
Cc1cc(N2CCN(C)CC2)nc2ccc(NC(=S)NCCCN3CCN(C)CC3)cc12	1.11
CCCCCOc1ccc(/C=c2\sc3nc(=O)c(-c4ccccc4)nn3c2=O)cc1OC	-2.22
Cc1ccccc1NC(=O)/C=C/c1cccc(C(F)(F)F)c1	3.62
Cn1c(NC(=O)C[n+]2cc(-c3ccc(F)cc3)n3c2CCC3)cc(=O)n(C)c1=O	-5.35
Cc1ccc(-c2c[n+](CC(=O)Nc3ccc(C)cc3C)c3n2CCC3)cc1	2.12
CCc1ccc(NC(=O)C[n+]2cc(-c3ccc(C)cc3)n3c2CCC3)cc1	0.48
Cc1ccc(-c2c[n+](CC(=O)Nc3ccccc3C)c3n2CCC3)cc1	5.29
O=C(C[n+]1cc(-c2ccc(F)cc2)n2c1CCC2)Nc1nc(-c2ccccc2)cs1	78.7
Cc1ccc(NC(=O)C[n+]2cc(-c3ccccc3)n3c2CCC3)cc1	-1.61
CCCCC(=O)OCC(=O)Nc1ccc(C)c(F)c1	9.33
Cc1ccc(NC(=S)N(Cc2cccs2)Cc2cc3cc(C)cc(C)c3[nH]c2=O)cc1	-1.91
